The test addresses Genome polyprotein (dengue virus type 2) (UniProt P29990).

Here are results for 16 molecules from ChEMBL document CHEMBL5606460, “ASAP - DENV-2 NS2B-NS3 protease fluorescence single point” (2024).

Hit rate of the full screen: of about 2,000 compounds, about 110 (5.5%) showed an effect of 50% or more. The full list was thinned out, with strong results kept by preference.

By inhibition is commonly meant the change of the read-out against control, counted positive when it falls. For the molecule `N[C@H]1CC[C@H](NC(=O)[C@@H](NC(=O)OCc2ccccc2)c2ccc(OCc3ccccc3)cc2)C1`, the inhibition by setting is: (Thailand/16681/1984, Concentration 49.5 uM, Number of replicates 2.0, Standard deviation 0.9979193615621401 %) -9.06%; (Thailand/16681/1984, Concentration 49.5 uM, Number of replicates 2.0, Standard deviation 5.780389191288721 %) -6.13%; (Thailand/16681/1984, Concentration 99.01 uM, Number of replicates 2.0, Standard deviation 0.21863424783935215 %) -6.77%; (Thailand/16681/1984, Concentration 99.01 uM, Number of replicates 2.0, Standard deviation 4.8738871027899835 %) -4.83%; (Thailand/16681/1984, Concentration 198.0 uM, Number of replicates 2.0, Standard deviation 0.20009536646595624 %) 3.56%; (Thailand/16681/1984, Concentration 198.0 uM, Number of replicates 2.0, Standard deviation 2.9330264990309507 %) 6.71%.

With `Cn1cc(NC(=O)c2ccccc2C(F)(F)F)c(-c2ccc(O)cc2)n1`, the inhibition by setting is: (Thailand/16681/1984, Concentration 49.5 uM, Number of replicates 2.0, Standard deviation 1.4149767575059302 %) -3.58%; (Thailand/16681/1984, Concentration 99.01 uM, Number of replicates 2.0, Standard deviation 0.6191126751592 %) -2.21%; (Thailand/16681/1984, Concentration 198.0 uM, Number of replicates 2.0, Standard deviation 0.2617465963559337 %) -3.21%.

Turning to `O=C1C[C@@H](NS(=O)(=O)c2ccc(Oc3ccccc3Cl)cc2)CCN1`, the inhibition (Thailand/16681/1984, Concentration 49.5 uM, Number of replicates 2.0, Standard deviation 1.1905021365747266 %) was -5.52%; the inhibition (Thailand/16681/1984, Concentration 99.01 uM, Number of replicates 2.0, Standard deviation 1.0784606403673063 %) was -3.29%; the inhibition (Thailand/16681/1984, Concentration 198.0 uM, Number of replicates 2.0, Standard deviation 1.453680839379123 %) was -1%.

Take `O=C1NCC[C@@H]1CNS(=O)(=O)c1ccc(Oc2ccccc2Cl)cc1`: the inhibition is, setting by setting: (Thailand/16681/1984, Concentration 49.5 uM, Number of replicates 2.0, Standard deviation 4.002985951466216 %) -0.264%; (Thailand/16681/1984, Concentration 99.01 uM, Number of replicates 2.0, Standard deviation 4.526482853100752 %) 0.42%; (Thailand/16681/1984, Concentration 198.0 uM, Number of replicates 2.0, Standard deviation 4.411103663666057 %) 2.4%.

Consider `O=C(N[C@H]1CCNC1=O)c1cc(Cl)ccc1NS(=O)(=O)c1ccc(Oc2ccccc2Cl)cc1`, for which the inhibition runs as follows: (Thailand/16681/1984, Concentration 49.5 uM, Number of replicates 2.0, Standard deviation 0.36576586141779044 %) 30.3%; (Thailand/16681/1984, Concentration 99.01 uM, Number of replicates 2.0, Standard deviation 0.2318278972972024 %) 51.8%; (Thailand/16681/1984, Concentration 198.0 uM, Number of replicates 2.0, Standard deviation 0.7755829345495912 %) 18.9%.

As to `O=C1NCCC[C@@H]1CNS(=O)(=O)c1ccc(Oc2ccccc2Cl)cc1`, the inhibition reads like this: (Thailand/16681/1984, Concentration 49.5 uM, Number of replicates 2.0, Standard deviation 0.9940716071741866 %) -2.68%; (Thailand/16681/1984, Concentration 99.01 uM, Number of replicates 2.0, Standard deviation 0.27557480876496404 %) -0.801%; (Thailand/16681/1984, Concentration 198.0 uM, Number of replicates 2.0, Standard deviation 0.9840594547230297 %) 1.79%.

`O=C(NCC1CC1)c1cc(Cl)ccc1NS(=O)(=O)c1ccc(Oc2ccccc2Cl)cc1`: the inhibition was 77.8% (Thailand/16681/1984, Concentration 49.5 uM, Number of replicates 2.0, Standard deviation 0.6779748794958176 %); 88.2% (Thailand/16681/1984, Concentration 99.01 uM, Number of replicates 2.0, Standard deviation 0.21598068225710626 %); 87% (Thailand/16681/1984, Concentration 198.0 uM, Number of replicates 2.0, Standard deviation 0.009057863507173258 %).

`O=C1C[C@@H](CNC(=O)c2cc(Cl)ccc2NS(=O)(=O)c2ccc(Oc3ccccc3Cl)cc2)CN1`: the inhibition was 12.4% (Thailand/16681/1984, Concentration 49.5 uM, Number of replicates 2.0, Standard deviation 1.683767946709369 %); 57.2% (Thailand/16681/1984, Concentration 99.01 uM, Number of replicates 2.0, Standard deviation 0.12281254481286434 %); 53.6% (Thailand/16681/1984, Concentration 198.0 uM, Number of replicates 2.0, Standard deviation 0.21046989752060982 %).

For `O=C(NC[C@H]1CCCO1)c1cc(Cl)ccc1NS(=O)(=O)c1ccc(Oc2ccccc2Cl)cc1`, the inhibition (Thailand/16681/1984, Concentration 49.5 uM, Number of replicates 2.0, Standard deviation 0.11391652520397291 %) is 86.2%; the inhibition (Thailand/16681/1984, Concentration 99.01 uM, Number of replicates 2.0, Standard deviation 0.06140357500812747 %) is 84.7%; the inhibition (Thailand/16681/1984, Concentration 198.0 uM, Number of replicates 2.0, Standard deviation 0.13037604965923533 %) amounted to 79.4%.

Take `C[C@H](NC(=O)C1CCN(c2ccc(C=O)cc2)CC1)c1ccc(Br)cc1`: where the note is “Thailand/16681/1984, Concentration 25.0 uM, Number of replicates 1.0”, the inhibition was 12.7%.

For `O=C(N[C@@H](C(=O)NC1CCNCC1)c1ccc(OCc2ccccc2)cc1)OCc1ccccc1`, the inhibition (Thailand/16681/1984, Concentration 49.5 uM, Number of replicates 2.0, Standard deviation 0.04752487067458113 %) was -0.225%; the inhibition (Thailand/16681/1984, Concentration 99.01 uM, Number of replicates 2.0, Standard deviation 0.6611370067327399 %) was -0.49%; the inhibition (Thailand/16681/1984, Concentration 198.0 uM, Number of replicates 2.0, Standard deviation 1.22541945186685 %) was 2.06%.

`CNc1ccccc1C(=O)Nc1cccc2c(CO)cc(C)nc12`: the inhibition is, setting by setting: (Thailand/16681/1984, Concentration 49.95 uM, Number of replicates 2.0, Standard deviation 1.7606224720878931 %) -0.213%; (Thailand/16681/1984, Concentration 99.9 uM, Number of replicates 2.0, Standard deviation 1.1796035516056886 %) 2.15%.

Take `Cc1cc(N)c2cccc(F)c2n1`: the inhibition by setting is: (Thailand/16681/1984, Concentration 49.95 uM, Number of replicates 2.0, Standard deviation 2.207074007413848 %) -9.77%; (Thailand/16681/1984, Concentration 99.9 uM, Number of replicates 2.0, Standard deviation 2.035147234269057 %) -9.31%.

As to `Cn1cc(NC(=O)c2ccccc2C(F)(F)F)c(-c2ccc(N)nc2)n1`, the inhibition reads like this: (Thailand/16681/1984, Concentration 49.5 uM, Number of replicates 2.0, Standard deviation 0.02318042950620363 %) -3.62%; (Thailand/16681/1984, Concentration 99.01 uM, Number of replicates 2.0, Standard deviation 0.5795125921164253 %) -3.54%; (Thailand/16681/1984, Concentration 198.0 uM, Number of replicates 2.0, Standard deviation 2.685074924440845 %) -2.16%.

For the molecule `O=C(c1ccc2c(c1)B(O)OC2)N1CCN[C@H](c2ccc(Cl)cc2)C1`, the inhibition is -1.33% (Thailand/16681/1984, Concentration 49.5 uM, Number of replicates 2.0, Standard deviation 1.1051975895382533 %); -1.22% (Thailand/16681/1984, Concentration 99.01 uM, Number of replicates 2.0, Standard deviation 0.5109273627094355 %); -0.309% (Thailand/16681/1984, Concentration 198.0 uM, Number of replicates 2.0, Standard deviation 0.04393612974415127 %).

Consider `Cc1n[nH]cc1-c1ccccc1C(=O)Nc1cnn(C)c1`, for which the inhibition by setting is: (Thailand/16681/1984, Concentration 49.5 uM, Number of replicates 2.0, Standard deviation 1.4825862030761958 %) -4.22%; (Thailand/16681/1984, Concentration 99.01 uM, Number of replicates 2.0, Standard deviation 3.6856999240165664 %) -5.61%; (Thailand/16681/1984, Concentration 198.0 uM, Number of replicates 2.0, Standard deviation 2.662860479629087 %) -5.61%.
